± gives the standard deviation of the averaged measurements.
System: HCC1569
Assay: cell number relative to DMSO (% of DMSO); higher = more cells (less growth inhibition / toxicity)
Details: concentration: 10 µM; 24 h
Procedure, shortened: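 In 384-well plates holding 800 HCC1569 or TDF cells per well in RPMI with 10% FBS, compounds were tested at 10 µM for 24 h at 37 °C in triplicate. Fixation used 3.7% formaldehyde. Staining used a rabbit anti-H1.0 antibody with an AlexaFluor 647 secondary, plus DAPI. Each value, H1.0 nuclear intensity or cell number, is a median of replicates shown as percent of the plate control, and HCC1569 values were smoothed for positional effects.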
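Also: TDF denotes transformed human dermal fibroblasts of mesenchymal origin.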

Q: `CCCCCCCCCCCCCCCC(=O)O` [Hexadecanoic acid] was tested. Which cell number did it give?
A: 97.3

Q: For `COc1c(O)cc(O)c2c(=O)cc(-c3ccccc3)oc12` [Wogonin], which cell number is on record?
A: 100

Q: `OC1C=C2CCN3Cc4cc5c(cc4C(C1O)C23)OCO5` (configuration not stated) [Lycorine] was tested. Which cell number did it give?
A: 67.4

Q: With `CC1CN(c2c(F)c(N)c3c(=O)c(C(=O)O)cn(C4CC4)c3c2F)CC(C)N1` (configuration not stated) [Sparfloxacin] as the compound, how does the cell number read?
A: 104

Q: Which cell number does the source give for `CN(C)CCOC(c1ccccc1)c1ccccc1.Cl` [Diphenhydramine.HCl] here?
A: 106

Q: For `CC12CCC3c4ccc(O)cc4CC(CCCCCCCCCS(=O)CCCC(F)(F)C(F)(F)F)C3C1CCC2O` (configuration not stated) [Fulvestrant], which cell number is on record?
A: 94.7

Q: For `CCC=CCC=CCC=CCCCCCCCCCC(=O)O` [Eicosatrienoic acid], which cell number is on record?
A: 101 ± 2.8

Q: Which cell number does the source give for `CCC1(O)CC2CN(CCc3c([nH]c4ccccc34)C(C(=O)OC)(c3cc4c(cc3OC)N(C)C3C(O)(C(=O)OC)C(OC(C)=O)C5(CC)C=CCN6CCC43C65)C2)C1.O=S(=O)(O)O` (configuration not stated) [Vinblastine sulfate] here?
A: 53.3

Q: For `CNc1nc(-c2ccc3c(N)n[nH]c3c2)cc(N2C[C@@H](C(=O)NC3CCCCC3)CC[C@H]2C)n1`, which cell number is on record?
A: 52.3

Q: With `CC1(C)C(=O)N(CCN2CCC(C(=O)c3ccc(F)cc3)CC2)c2ccccc21.Cl` [LY-310,762 hydrochloride] as the compound, how does the cell number read?
A: 101

Q: Which cell number does the source give for `CC(C)=CCC(OC(=O)C=C(C)C)C1=CC(=O)c2c(O)ccc(O)c2C1=O` (stereo not drawn) [Shikonin beta,beta-dimethylacrylate] here?
A: 25.4

Q: With `CN1Cc2c(N)cccc2C(c2ccccc2)C1.O=C(O)C=CC(=O)O` (configuration not stated) [Nomifensine maleate] as the compound, how does the cell number read?
A: 102

Q: With `Brc1c(Br)c(Br)c2[nH]cnc2c1Br` [4,5,6,7-tetrabromo-1H-benzimidazole] as the compound, how does the cell number read?
A: 69.9

Q: With `C[N+]1(C)C2CC(OC(=O)C(O)(c3cccs3)c3cccs3)CC1C1OC12.[Br-]` (configuration not stated) [Tiotropium Bromide] as the compound, how does the cell number read?
A: 105

Q: Which cell number does the source give for `CCOC(=O)C1=C(COCCN)NC(C)=C(C(=O)OC)C1c1ccccc1Cl` (configuration not stated) [Amlodipine] here?
A: 98.4

Q: `CCCCCCCCCCCCCC=CC(O)C(CO)NC(=O)CCCCCCC` (configuration not stated) [C8 Ceramide] was tested. Which cell number did it give?
A: 102

Q: How did the cell number turn out when `CCN(CC)CCCCNc1ncc2cc(-c3c(Cl)cccc3Cl)c(NC(=O)NC(C)(C)C)nc2n1` was run?
A: 63.1

Q: For `COc1ccccc1NC(=O)Nc1nc(-c2cccnc2)nc2ccccc12`, which cell number is on record?
A: 97.6

Q: Which cell number does the source give for `NC(C(=O)O)C(O)C(=O)O` (racemic) [DL-threo-beta-hydroxyaspartic acid] here?
A: 101

Q: Which cell number does the source give for `N#CC(=Cc1c[nH]c2ccccc12)C(=O)c1ccc(O)c(O)c1` [Tyrphostin AG 808] here?
A: 93.1

Q: Which cell number does the source give for `O=C(C=Cc1ccc(O)c(O)c1)c1ccc(O)cc1O` [Butein] here?
A: 74.3

Q: With `COc1ccccc1CNCCCCCCNCCCCCCCCNCCCCCCNCc1ccccc1OC.Cl.Cl.Cl.Cl` [Methoctramine tetrahydrochloride] as the compound, how does the cell number read?
A: 104

Q: For `C[N+](C)(CCCCCC[N+](C)(C)CCCN1C(=O)c2cccc3cccc(c23)C1=O)CCCN1C(=O)c2cccc3cccc(c23)C1=O.[Br-].[Br-]`, which cell number is on record?
A: 100

Q: How did the cell number turn out when `CC(C)NCC(O)c1ccc(O)c(O)c1` (racemic) [DL-Isoproterenol] was run?
A: 107

Q: Which cell number does the source give for `Cc1ccc(C(=CCN2CCCC2)c2ccccn2)cc1.Cl` [Triprolidine hydrochloride] here?
A: 106

Q: How did the cell number turn out when `O=P(O)(O)C(O)(Cn1ccnc1)P(=O)(O)O` [Zoledronic acid] was run?
A: 99

Q: Which cell number does the source give for `c1coc(CNc2ncnc3nc[nH]c23)c1` [Kinetin] here?
A: 103

Q: Which cell number does the source give for `CC1=C(C(=O)Nc2cc3cn[nH]c3cc2F)C(c2ccc(C(F)(F)F)cc2)CC(=O)N1` (configuration not stated) here?
A: 113

Q: For `O=C(O)COc1ccc(C(=O)c2cccs2)c(Cl)c1Cl` [[2,3-dichloro-4-(2-thienylcarbonyl)phenoxy]acetic acid], which cell number is on record?
A: 106

Q: Which cell number does the source give for `CCCCNc1ncc(C(=O)NCc2ccc(-n3ccnc3)cc2)c(NC2CCC(O)CC2)n1` (configuration not stated) here?
A: 65.8

Q: Which cell number does the source give for `O=C([O-])CCC(NC(=O)c1ccccc1C(=O)[O-])C(=O)[O-].[Na+].[Na+].[Na+]` [Phthalamoyl-L-glutamic acid trisodium] here?
A: 61.8

Q: How did the cell number turn out when `CCCCCCCCCCCCCCCCC(=O)O` [Heptadecanoic acid] was run?
A: 99.9

— the supplement of paper PMC7156485
